# A selection: hits, their analogues and other compounds. The true share with any hit is near 2.2%.
# aSyn rescue – qHTS of alpha-syn Inhibitors. Yeast expressing alpha-synuclein, growth rescue, BacTiter-Glo, 24 h. Potency, µM (doses to about 46.1 µM), inactives show at the highest dose growth rescue (activation), hits mostly activators. 0.14% of 370,000 active. AID 652106, 2013; further: % of control where 0% means no effect; nearly all actives have a fitted effect of over 65% in size
#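 Readout is rescue of growth in alpha-synuclein-expressing yeast, so inhibitors of toxicity appear as activators. Growth after 24 hr at 30 deg C in galactose medium is quantified by luminescence.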
# FUS yeast rescue – qHTS for Suppressors of FUS Proteinopathy: Primary screen using FUS-linked yeast assay | 0.24% of 390,000 active | S. cerevisiae FUS-expressing, growth rescue, OD600, 24 h | Potency, µM (top dose mostly 76.6 µM), most hits filed as activators;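 further: plate controls were DMSO vehicle for no effect and reference control for full effect; nearly all actives have a fitted effect of over 55% in size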
#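 Absorbance at 600 nm, taken 24hr after compound addition, measured rescue of FUS-yeast growth at 30C. Induction used 2% galactose with seeding at OD 0.005. Controls: CP55940 from 92uM final, DMSO only.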
# Abeta yeast res – qHTS for compounds that reverse cellular toxicity of Amyloid beta (A-beta) peptide in yeast: Primary Screen; yeast expressing A-beta42, growth rescue, OD600, 48 h; response scale: 0% DMSO, 100% iron-clioquinol control; Potency, µM (doses to about 46.1 µM), usual class: activators; 0.063% of 410,000 active; AID 1347071, 2019; further: nearly all actives have a fitted effect of over 55% in size
#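 Yeast A-beta toxicity model in growth medium with pinned compounds, 48 h at 30 C; growth read as absorbance at 600 nm. Normalized to FeCl3/clioquinol equimolar mix (positive) and DMSO (negative).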
# TDP43 rescue – qHTS of TDP-43 Inhibitors | TDP-43 expressing yeast growth rescue, BacTiter-Glo, 24 h | Potency, µM (series often up to 46.1 µM), without a hit: at the highest dose growth rescue (activation), actives largely listed as activators | 1.8% of 410,000 active | AID 652104, 2013; further: % of control where 0% means no effect; nearly all actives have a fitted effect of over 50% in size
#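 Yeast cells expressing TDP-43 under galactose induction are exposed to compounds for 24 hr at 30 deg C. BacTiter-Glo luminescence measures growth, so protective compounds score as activators.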
# Mito fusion act – qHTS Assay for Small Molecule Inhibitors of Mitochondrial Division or Activators of Mitochondrial Fusion. AID 485298, 2010. 0.23% of 320,000 active. S. cerevisiae fusion-defective mutant growth rescue, CellTiterGlo 48 h. Potency, µM (titrated, usually from 46.1 µM), inactives show top-dose growth rescue (activation), hits mostly activators; further: % of control where 0% means no effect; nearly all actives have a fitted effect of over 45% in size
#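 Yeast fusion mutant, YPEG (non-fermentable carbon), compound, 48 h at 37C non-permissive; CellTiterGlo added, 10 min RT, luminescence read. Rescued growth = division inhibition.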
# * marks the source's active call; other numbers are inactive results; i = inactive; ? = inconclusive; / = no result given; [ ] = remark or other dose. The call rests on the fitted dose curve; in most records, active means well fitted curve in the direction sought with a large enough effect; inconclusive means small, poorly fitted or top-dose-only effect, or another doubt; inactive means no such curve, though single readings can be large; an effect the other way counts as inactive or inconclusive. Potency means the concentration at half of the fitted maximal effect.
SMILES,aSyn rescue,FUS yeast rescue,Abeta yeast res,TDP43 rescue,Mito fusion act
COc1cccc(C(=O)Nc2cccc(NC(=O)c3ccccc3Cl)c2)c1,-1%,?,i,?,13%
O=C(NNC(=O)c1csc(-c2cccs2)n1)c1ccc(Cl)cc1,17%,i,i,22µM*,/
Cc1nc(NC(=S)Nc2ccccc2)sc1C,-1%,i,11µM*,?,-9%
COc1ccc(/C=C/C(=O)c2ccccn2)cc1,-9%,i,i,-1%[9.22 µM],11%
C#CCOCCOCCOCCNc1nc(N2CCN(C(=O)CCCCCCCCCCNC(=O)Cn3cc(CCCCCN)nn3)CC2)nc(N2CCN(C(=O)CCCCCCCCCCNC(=O)Cn3cc(C[C@@H](C)O)nn3)CC2)n1,-3%,?,i,5%,-14%
COc1ccc([C@]23Cc4cc(C#N)ccc4C(O2)c2c(cc(C)n(-c4ccccc4)c2=O)O3)cc1,/,/,/,/,0%[9.22 µM]
C/C(=N\O)C(=O)C(CN1CCCCC1)CN1CCCCC1,14µM*,i,i,-29%,-9%
O=C(c1ccc(Nc2nc3ccccc3n3nnnc23)cc1)N1CCN(c2ccc(F)cc2)CC1,/,i,?,10µM*,/
O=C(Nc1nc(-c2ccccc2)c(-c2ccccc2)o1)c1ccc(F)cc1,?,i,11µM*,?,-6%
Cc1csc(NC(=O)C(Cc2ccccc2)n2cccc2)n1 (stereo unspecified),-8%,i,?,13µM*,3%
CCOc1ccccc1-c1nc(-c2ccc(C)nc2OC)no1,9%,?,i,20µM*,-3%
CCc1ccc(C2=C(C)C(N3CCC(C(=O)NCCc4ccco4)CC3)=NS2(=O)=O)cc1,/,i,i,-8%,/
CCOc1ccc(CNC(=O)c2ccc3c(Cl)c4c(nc3c2)CCCC4)cc1,/,i,i,11µM*,/
CCOc1ccc(C(=O)NCc2nc3cccnc3n2Cc2cccc(OC)c2)cc1,/,i,i,21%,/
OC(c1ccco1)c1nc(-c2ccc(F)c(Cl)c2)cs1 (stereo unspecified),1%,i,i,13µM*,/
CCc1ccccc1NC(=O)CSc1ncc(S(=O)(=O)c2ccccc2)c(=O)[nH]1,4µM*,i,i,7%,/
COc1ccc(C(=O)C2(C(=O)NCc3ccccc3)CC(c3ccccc3C(F)(F)F)=NO2)cc1 (stereo unspecified),/,i,/,/,/
Cc1ccc(-n2c(SCc3nc(-c4ccccc4C)no3)nnc2-c2ccncc2)cc1C,/,i,i,32µM*,/
Cc1ccc(SC(C)C(=O)N2CCCC2)cc1 (stereo unspecified),-2%,i,i,-15%,1%
CC[C@]12c3[nH]c4cc(-c5ccco5)ccc4c3CCN1C(=O)[C@@H](CC(=O)NCc1ccc(OC)c(OC)c1)C[C@@H]2C(=O)N1CCN(C(=O)c2ccco2)CC1,4%,35µM*,i,19%,/
COc1ccc(-n2c(SCC(=O)Nc3cc(C)c(NC(=O)c4ccccc4)cc3OC)nnc2-c2ccco2)cc1,/,11µM*,/,/,/
Cn1c(=NN=Cc2ccccc2OCCO)sc2ccccc21,5%,i,i,13µM*,/
Cc1ccc(N(C)C(=O)Cn2nc(Cc3ccncc3)c3ccccc3c2=O)cc1C,/,i,i,4%,/
Cc1cccc(NS(=O)(=O)c2ccc3c(c2)CC(C)N3C(=O)C2CCC2)c1C (stereo unspecified),/,?,i,20µM*,/
CC(=O)Nc1nc(-c2cccs2)cs1,0%,i,i,16%,1%
SMILES,aSyn rescue,FUS yeast rescue,Abeta yeast res,TDP43 rescue,Mito fusion act
COc1cccc(C(=O)NCCc2sc(-c3cccc(C)c3)nc2C)c1,-8%,?,i,25µM*,/
COC(=O)N[C@@H]1C[C@H]2[C@@H]3CC[C@H]4C[C@@H](OC)CC[C@]4(C)[C@H]3CC[C@]12C,-11%,i,i,4%,4%
O=C1c2ccccc2NC(c2ccc(Cl)cc2Cl)N1Cc1ccccc1 (stereo unspecified),5%,i,i,13%,7%
Cc1cccc(CSc2nc3c(c(-c4cccs4)c2C#N)CN(C)CC3)c1,3%,i,i,3%,30%
O=C(CCSc1ccc(Br)cc1)c1ccc(O)cc1,2%,i,i,11µM*,7%
CCOc1ccc(-n2c(=O)c3c(C)c(C)sc3n(CC(=O)c3ccccc3)c2=O)cc1,/,i,i,6%,/
CC(=O)c1c(O)c2ccccc2n(C)c1=O,6%,i,i,-70%,-3%
COCCN1Cc2cccc(C(=O)Nc3ccc(C)c(F)c3)c2C1=O,/,i,i,13µM*,/
Cc1nn(C(=O)c2cccc(F)c2)c(C)c1S(=O)(=O)N1CCCCCC1,/,i,i,21%,/
O=S(=O)(c1ccccc1F)N1CCN(c2nc(-c3cccnc3)nc3ccccc23)CC1,4%,i,i,-16%,?
COc1cc2nc(C#N)nc(N)c2cc1OC,1%,/,/,/,/
O=C(NNc1nc2c(F)cccc2s1)c1ccc(F)cc1,0%,i,i,10µM*,-2%
CCc1cc2ccc(C)cc2nc1SCC(=O)N1CCN(C(=O)c2ccco2)CC1,4%,/,i,14µM*,14%
O=C(CC1CCCC1)N1CC[C@H]2[C@H](CCCN2Cc2ccccc2)C1,/,i,/,/,/
Cc1cccc(CCNC(=O)c2cnc3c(C)cccn3c2=O)c1,/,i,i,28µM*,/
COc1ccc(OC)c(NC(=O)c2cc(-c3ccc(F)cc3OC(C)C)n[nH]2)c1,-8%,?,i,22µM*,/
CCOc1ccccc1Nc1ccc2cc(S(=O)(=O)N3CCCCC3)ccc2n1,/,i,i,?,/
COc1cc(C(=O)NCc2nnnn2-c2ccc(C)c(C)c2)cc(OC)c1OC,/,i,i,9%,/
CC1CC1c1ccc(/C=C(\C#N)C(=O)Nc2ccc(Cl)cc2)o1 (stereo unspecified),-15%,/,i,24%,13%
COc1ccccc1N1CCN(C(=O)CCNS(=O)(=O)c2ccc(Br)s2)CC1,?,i,i,22µM*,13%
O=C(Nc1ccccc1F)c1ccc(Cn2cc(Cl)cn2)cc1,-1%,i,i,-8%,16%
N[C@H](C(=O)N[C@@H](Cc1ccccc1)C(=O)N1CCC2CCN(S(=O)(=O)c3ccccc3)CC21)c1ccccc1 (stereo partly specified),/,i,/,/,/
O=C(Nc1c(F)cc(F)cc1Br)c1cc(-c2ccccc2)on1,5%,i,i,15%,-1%
Cc1ccc(-c2csc3ncnc(Cl)c23)cc1,3%,i,i,16µM*,-11%
Cc1ccc(C)c(OCCn2c(C3CC(=O)N(Cc4ccc(F)cc4)C3)nc3ccccc32)c1 (stereo unspecified),/,?,i,35µM*,/
Cc1cc2cc3c(cc2nc1SCC(=O)O)OCCO3,-1%,i,i,9%,5%

# Bioassay records: PubChem, National Center for Advancing Translational Sciences (NCATS)
